Assay results: the supplement of paper PMC6805474
Values without a mark were called inactive.

How the values were obtained:
[1] = tested on: Schistosoma mansoni schistosomula (NMRI); test: phenotypic severity score (0-4); higher = more antischistosomal effect, active = 2 or more; settings: 10 µM
[2] = tested on: Schistosoma mansoni schistosomula (Liberian); test: drug effect (1 - score/DMSO control score) (fraction); higher = more antischistosomal effect, active = 0.5 or more; extreme values may be limits of the assay; settings: 10 µM
Method in brief: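 Liberian-strain Schistosoma mansoni schistosomula, mechanically transformed from cercariae and pre-incubated at least 12 h, were exposed in duplicate (50 per well, flat-bottom 96-well plates) to 10 µM compound in Medium 199 with 5% FCS at 37 °C, 5% CO2, with 0.1% DMSO control wells. Wells were scored visually (10×) at 24, 48 and 72 h on a quarter-point scale from 3 (normal) to 0 (dead). Drug effect was derived from the mean test-well score relative to the mean DMSO-control score. Negative values were set to zero, and plates were valid only if control wells averaged at least 2.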
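Throughout, for phenotypic severity score (0-4): visual microscopic scoring of shape, motility and density changes versus 0.5% DMSO solvent controls, one point per descriptor, degeneracy or death scored 4, mean of duplicate wells.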

Structure (SMILES) | phenotypic severity score ([1]; 24 h) | phenotypic severity score ([1]; 48 h) | phenotypic severity score ([1]; 72 h) | drug effect ([2]; 24 h) | drug effect ([2]; 48 h) | drug effect ([2]; 72 h)
Nc1c2c(nc3sc4c(c13)CCCC4)CCCC2 | 4 (active) | 4 (active) | 4 (active) | 0.545 (active) | 0.8 (active) | 0.564 (active)
O=C1O[C@@H](CO)CN1c1cc(F)c(C2=CCN(Cc3ccccc3)CC2)c(F)c1 | 0 | 0 | 2 (active) | 0.05 | 0.111 | 0.188
CC(C)(C)C(O)C(Oc1ccc(-c2ccccc2)cc1)n1cncn1 (centres undefined) | 1 | 0 | 0 | 0.0909 | 0.15 | 0.127
CC1(C)OB(O)c2ccc(C3=NOC(c4cc(Cl)c(F)c(Cl)c4)(C(F)(F)F)C3)cc21 (centres undefined) | 2 (active) | 0 | 1 | 1 (active) | 1 (active) | 1 (active)
Cc1cccc(C(=O)Nc2ccnc(N(C)C3CCN(CC(C)C)CC3)c2)c1 | 0 | 0 | 0 | 0.1 | 0.243 | 0.212
Cc1nn(C)c(C)c1NS(=O)(=O)c1c(Cl)cc(-c2ccnc(N3CCNCC3)c2)cc1Cl | 0 | 0 | 0 | 0.15 | 0.0811 | 0.152
CO[C@@H]1CN(c2ccc(C#CC3(O)CN4CCC3CC4)c(Cc3ccccc3)n2)C[C@H]1O (some centres undefined) | 0 | 0 | 0 | < 0 | < 0 | 0.111
CO/N=C(\C(=O)OC)c1ccccc1CO/N=C(\C)c1cccc(C(F)(F)F)c1 | 1 | 0 | 0 | 0.05 | 0.027 | 0.152
CO/C=C(/C(=O)OC)c1ccccc1Oc1cc(Oc2ccccc2C#N)ncn1 | 0 | 0 | 0 | 0.05 | 0.027 | 0.111
CCc1nn(C)c(C(=O)NCc2ccc(Oc3ccc(C)cc3)cc2)c1Cl | 1 | 1 | 2 (active) | 0.364 | 0.55 (active) | 0.455
Cc1nn(Cc2ccccc2)c(Cl)c1C(=O)NC1CCCCCC1 | 2 (active) | 0 | 0 | 0.0455 | 0.05 | 0.0727
Cc1cc(C2=NOC(c3cc(Cl)c(F)c(Cl)c3)(C(F)(F)F)C2)ccc1C(=O)NCc1ccc2c(c1)C(C)(C)OB2O (centres undefined) | 0 | 0 | 0 | 0.2 | 0.135 | 0.167
O=C1O[C@@H](COc2ccon2)CN1c1cc(F)c(C2=CCN(Cc3ccccc3)CC2)c(F)c1 | 0 | 0 | 0 | 0.1 | 0.167 | 0.25
CC1COC(Cn2cncn2)(c2ccc(Oc3ccc(Cl)cc3)cc2Cl)O1 (centres undefined) | 2 (active) | 1 | 2 (active) | 0.136 | 0.25 | 0.0727
